Hit rate of the full screen: of about 360,000 compounds, about 11,000 (3.1%) were called active. The sample holds actives, similar compounds and a random draw of the others, so the mix is not that of the screen. No stated cut-off is given here; in the data, active means activity change below about -30%; inactive means the rest.
On the % scale 0 is the no-effect control and ±100 the full control effect.

D(1A) dopamine receptor (Homo sapiens), sequence (P21728 whole entry, looked up): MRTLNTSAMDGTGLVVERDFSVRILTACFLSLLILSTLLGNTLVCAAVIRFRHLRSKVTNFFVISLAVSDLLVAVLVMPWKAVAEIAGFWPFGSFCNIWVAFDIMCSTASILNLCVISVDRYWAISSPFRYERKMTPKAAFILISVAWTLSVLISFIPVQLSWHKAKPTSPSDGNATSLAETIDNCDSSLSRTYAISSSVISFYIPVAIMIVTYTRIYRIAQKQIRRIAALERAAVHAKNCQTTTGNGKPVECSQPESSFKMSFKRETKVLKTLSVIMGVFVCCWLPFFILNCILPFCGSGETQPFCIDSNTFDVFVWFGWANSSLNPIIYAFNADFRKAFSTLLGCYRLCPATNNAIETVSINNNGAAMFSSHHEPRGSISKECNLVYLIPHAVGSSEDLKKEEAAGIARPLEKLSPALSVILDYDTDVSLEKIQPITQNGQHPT

The target of the experiment is D(1A) dopamine receptor (Homo sapiens) (UniProt P21728). Briefly: Antagonist of Human D 1 Dopamine Receptor: qHTS. Particulars: HEK293 TREx D1 cells, calcium flux, dopamine EC80; at 10 µM; active compounds read low. An outline of the steps:
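Inducible Hek293 Trex D1 cells (tetracycline, overnight, 30 C). Calcium dye 30–90 min RT. Antagonist mode: EC80 dopamine added after 180 s compound read.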
(Quantitative high-throughput screening tests each substance at several concentrations.)
Consider `O=C(CC(c1cccs1)N1Cc2ccccc2C1=O)Nc1ccc(F)c(F)c1` (centres undefined), for which the activity change, negative = inhibition is -0.399% (inactive).

As to `COc1cccc(-c2nnc(SCC(=O)N3CCC(C)CC3)o2)c1`, the activity change, negative = inhibition is 2.47% (inactive). With `COc1cccc(CNS(=O)(=O)c2ccc3c(c2)CC(C)N3C(C)=O)c1` (centres undefined), the activity change, negative = inhibition was -35% (active).

Take `O=C(Cc1cccs1)Nc1nnc(SCc2ccc(F)cc2)s1`: the activity change, negative = inhibition was -79.5% (active). For `CCOC(=O)C1=C(c2ccccc2)Nc2ncnn2C1c1ccc(Cl)cc1` (centres undefined), the activity change, negative = inhibition is 6.82% (inactive). With `CCC(=O)N1CCc2cc(S(=O)(=O)NC(C(=O)Nc3ccc(C(C)=O)cc3)C(C)C)ccc21` (centres undefined) the figure was -1.32% (inactive); with `CCOc1ccc(NC(=O)c2c(NC(=O)Cc3ccccc3)sc3c2CCC(C)C3)cc1` (centres undefined), 11.2% (inactive); with `O=C(Nc1ccc(Cl)cc1)OCc1cc(-c2ccccc2)on1`, -17% (inactive).

With `O=C(CCCCn1c(=O)c2ccccc2n(CC(=O)Nc2cccc(C(F)(F)F)c2)c1=O)NCc1ccc2c(c1)OCO2`, the activity change, negative = inhibition was 3.4% (inactive).

Take `CN(C)c1ccc(/C=C/C(=O)c2ccc(O)cc2)cc1[N+](=O)[O-]`: the activity change, negative = inhibition was -31.2% (active). With `CCc1cccc(C)c1Nc1c(-c2ccc(N(C)C)cc2)nc2ncccn12` the figure was 6.48% (inactive); with `C#CCOCCOCCOCCNc1nc(N2CCN(C(=O)C(Cc3ccc(O)cc3)n3cc(C(N)CC(C)C)nn3)CC2)nc(N2CCN(C(=O)C(Cc3ccc(O)cc3)n3cc(C(N)C(C)CC)nn3)CC2)n1` (centres undefined), -10.5% (inactive); with `O=C(COC(=O)c1cnc(Cl)c(Cl)c1)NCc1ccco1`, -8.31% (inactive). With `COc1cc(C(=O)Nc2ccc(OCc3cc(=O)n4cc(C)sc4n3)cc2)cc(OC)c1OC` the figure was -16.6% (inactive); with `CCCOc1ccc(/C(O)=C2/C(=O)C(=O)N(CCN(C)C)C2c2ccc(OC)c(OC)c2)cc1` (centres undefined), -33.3% (active). With `O=C(Nc1ccccc1)O/N=C1/CCCc2occc21` the figure was 7.6% (inactive). On to `CN1CCN(CCNC(=O)Nc2ccc([N+](=O)[O-])cc2)CC1`, for which the activity change, negative = inhibition was -6.04% (inactive). As to `O=C(Nc1ccc(F)cc1)C(=O)c1cn(CC(=O)N2CCOCC2)c2ccccc12`, the activity change, negative = inhibition was 0.328% (inactive). For `O=C(CSc1ccccc1F)NC1CCS(=O)(=O)C1` (centres undefined), the activity change, negative = inhibition was 2.27% (inactive). With `COc1ccc(-c2noc(CCC(=O)N(C)c3ccccc3C)n2)cc1` the figure was -13% (inactive); with `Cc1cc(NS(=O)(=O)c2ccc3oc(=O)c4ncn(C)c4c3c2)ccc1Br`, -1.47% (inactive); with `CCOc1ccc(Nc2ncnc3scc(-c4ccc(OC)cc4)c23)cc1`, 13.2% (inactive).

On to `CCN1CCN(c2ncc3c(n2)CC(c2ccccc2O)CC3=O)CC1` (centres undefined), for which the activity change, negative = inhibition was 0.271% (inactive). Take `O=C(COc1ccccc1F)NNC(=O)c1ccc(N2CCCCC2)c([N+](=O)[O-])c1`: the activity change, negative = inhibition was -3.15% (inactive). Regarding `COc1ccccc1NC(=O)c1sc2nc(C)c(C(=O)Nc3ccc(Cl)cc3)c(-c3ccc(Br)cc3)c2c1N`, the activity change, negative = inhibition is -7.07% (inactive). With `CCOc1ccc(CCNC(=O)Nc2ccccc2)cc1OCC` the figure was 14.7% (inactive); with `O=C(c1ccccc1F)N1CCC(c2nc3c(nnn3Cc3cccc(F)c3)c(=O)[nH]2)CC1`, 0.447% (inactive); with `CCOC(=O)c1c(C)c(C(=O)NCCc2ccc(S(N)(=O)=O)cc2)c(C)n1CC`, -3.79% (inactive). As for `CC1CCCN(Cc2c(O)ccc3c(=O)c(Oc4ccc(C(C)(C)C)cc4)c(C(F)(F)F)oc23)C1` (centres undefined), the activity change, negative = inhibition was 11.8% (inactive). With `CCOC(=O)c1cc2c(=O)n3ccccc3nc2n(Cc2ccco2)c1=NC(=O)c1ccc(F)cc1` the figure was -29.5% (inactive); with `CC(Nc1ccc(-c2nc(-c3ccco3)no2)cc1[N+](=O)[O-])c1ccccc1` (centres undefined), -5.4% (inactive); with `CCOc1cc(C)c(Cl)cc1S(=O)(=O)n1nnc2ccccc21`, -41.9% (active). Turning to `Cc1ccc(NS(=O)(=O)c2ccc(-c3coc(C)n3)cc2)c(C)c1`, the activity change, negative = inhibition was -39.4% (active). As to `CC(=O)Nc1cccc(NC(=O)CSc2nccn2Cc2ccc3c(c2)OCO3)c1`, the activity change, negative = inhibition is 1.91% (inactive). With `CCCCCn1c(=O)[nH]c2cc(C(=O)Nc3cc(C)cc(C)c3)ccc2c1=O` the figure was -6.59% (inactive); with `Cc1ccc(C(=O)N/C(=C/c2cccs2)C(=O)NCC2CCCO2)cc1` (centres undefined), -5.41% (inactive). With `Cc1cc2c(cc3c(SCc4nc(-c5ccccc5)oc4C)nnc(C)n32)o1` the figure was -21.6% (inactive); with `O=C(O)C1CCN(c2ccc([N+](=O)[O-])cc2[N+](=O)[O-])CC1`, -34.9% (active); with `COc1ccc(-c2nc3nc(C)cc(C)n3c2Nc2c(C)cccc2C)cc1`, 4.35% (inactive). With `CCN(CC)S(=O)(=O)c1ccc(N2CCN(C)CC2)c(NC(=O)Nc2ccccc2F)c1` the figure was 7.64% (inactive); with `Cc1nn2c(=O)cc(COC(=O)c3ccccc3NC(=O)COc3ccccc3C)nc2s1`, -3.25% (inactive). As for `O=S(=O)(NC1CCN(S(=O)(=O)c2ccc3c(c2)OCCO3)CC1)c1c(F)cccc1F`, the activity change, negative = inhibition is -30.3% (active).

As for `CCCCCOc1ccc(CSC2=NCCN2)cc1[N+](=O)[O-]`, the activity change, negative = inhibition was -42.1% (active). As to `O=C(COC(=O)Cc1ccccc1F)NCCc1ccccc1`, the activity change, negative = inhibition is -27% (inactive).

`N#Cc1nc(/C=C/c2ccc(F)cc2)oc1NCc1ccc(F)cc1`: the activity change, negative = inhibition is 4.43% (inactive).

As for `CCN(C(=O)Cn1cc(S(=O)(=O)N2CCN(c3ccccc3F)CC2)c2ccccc2c1=O)c1ccc(C)c(C)c1`, the activity change, negative = inhibition is -3.49% (inactive). With `CCOC(=O)c1c(NC(=O)COc2cc(C)ccc2C(C)C)sc(C)c1C` the figure was 8.46% (inactive); with `Cc1cc(C)cc(OCC(=O)Nc2nc(-c3ccc(F)cc3)ns2)c1`, -4.25% (inactive). For `CCCN1CN=C(NS(=O)(=O)c2ccc(NC(C)=O)cc2)NC1`, the activity change, negative = inhibition was -3.05% (inactive). With `CC(C)(CCl)C(=O)Nc1ccc(Sc2ccc(F)cc2)cc1` the figure was -27.2% (inactive); with `COc1cc(-c2noc(-c3ccc(N4CCCC4)c([N+](=O)[O-])c3)n2)cc(OC)c1OC`, -3.41% (inactive).

Take `CCOC(=O)c1ccc(NC(=O)C2CC(=O)Nc3nc4ccccc4n32)cc1` (centres undefined): the activity change, negative = inhibition is 2.09% (inactive). With `COc1ccccc1CNC(=O)C1CCN(S(=O)(=O)c2ccc3c(c2)CC(C)N3C(=O)C2CC2)CC1` (centres undefined) the figure was -4.76% (inactive); with `COC(=O)c1cnc(N2CCN(c3ccccc3OC)CC2)c2ccccc12`, -2.99% (inactive). With `COc1cccc(N2CCN(C(=O)C3CCCN(S(=O)(=O)c4cnc[nH]4)C3)CC2)c1` (centres undefined) the figure was -10% (inactive); with `CCCn1c(NCc2ccc(N(CC)CC)cc2)nc2ccccc21`, 7.83% (inactive). With `COc1ccc(-c2nc(Cn3c(=O)cc(C)c4c(C)nn(-c5ccccc5)c43)c(C)o2)cc1OC` the figure was 0.18% (inactive); with `CCc1nn(CC(=O)NCC(C)c2ccccc2)c(=O)c2cc3occc3n12` (centres undefined), -32.7% (active); with `CCOC(=O)COc1nc(C)cc(C(F)(F)F)c1C#N`, -9.55% (inactive).

In the case of `Cc1ccccc1-n1c(=O)c2ccccc2n(Cc2ccc(F)cc2)c1=O`, the activity change, negative = inhibition was 8.59% (inactive). `COC(=O)[C@H](CC(C)C)NC(=O)N1CCCCC1C` (some centres undefined): the activity change, negative = inhibition was -78.1% (active). For the molecule `COC(=O)[C@@H](NC(=O)Nc1cc(Cl)ccc1C)C(C)C`, the activity change, negative = inhibition is -41.7% (active). With `Cc1ccc(N(C(=O)Cc2cccs2)C(C(=O)NCC2CCCO2)c2ccncc2)cc1` (centres undefined) the figure was -0.595% (inactive); with `O=C(CSc1cn(CC(=O)N2CCOCC2)c2ccccc12)Nc1ccccc1`, 11.6% (inactive).

For `CCCCOc1ccc(CN2C(=O)C(=O)c3cc(Br)cc(C)c32)cc1OC`, the activity change, negative = inhibition was -30.4% (active). With `CCC(=O)NC(NCC1CCCO1)C(Cl)(Cl)Cl` (centres undefined) the figure was -13.3% (inactive). Consider `COc1ccc(NC(=O)Nc2ccc3nsnc3c2)cc1`, for which the activity change, negative = inhibition was -36.6% (active). For `CC(C)OCCCNc1ncnc2c1[nH]c1ccc(F)cc12`, the activity change, negative = inhibition was -48.9% (active). As to `CC(C)NC(=O)/C(C#N)=C\c1ccc(N(C)C)c(Br)c1`, the activity change, negative = inhibition is -4.83% (inactive). With `Cn1nnnc1Sc1ncnc2scc(-c3ccccc3[N+](=O)[O-])c12` the figure was -0.145% (inactive); with `C[C@H](NC(=O)c1nc[nH]c1C(=O)N[C@@H](C)C(=O)OC(C)(C)C)C(=O)OC(C)(C)C`, -89.3% (active); with `CCN(CC(=O)NCc1ccco1)S(=O)(=O)c1ccc(F)cc1`, -0.842% (inactive). As for `Cc1cc2ccccc2n1CCNC(=O)c1ccc(F)cc1`, the activity change, negative = inhibition was -21.6% (inactive). In the case of `COc1ccc(OCC(=O)Nc2nnc(-c3ccco3)s2)cc1`, the activity change, negative = inhibition is -88.7% (active).

Take `Cc1ccc(-c2nc3ccccn3c2Nc2c(C)cccc2C)o1`: the activity change, negative = inhibition was -2.58% (inactive). On to `Cc1c(C)n(Cc2ccc(Cl)cc2)c2ccc(C(=O)N3CCN(c4ccccc4F)CC3)cc12`, for which the activity change, negative = inhibition was -18.2% (inactive). As to `Cc1cccc(C)c1-n1ncc(C(=O)NCCCN2CCCCC2)c1C1CCN(C(=O)OC(C)(C)C)CC1`, the activity change, negative = inhibition was 40.2% (inactive). Regarding `N#CC1(NC(=O)COC(=O)CCN=C2NS(=O)(=O)c3ccccc32)CCCCC1`, the activity change, negative = inhibition is -2.93% (inactive). With `Cc1c(Cl)cccc1-c1ccc(CNCCCSc2nnnn2C)o1` the figure was -35% (active). With `CCOc1ccc(N(CC)C(=O)C2CCN(S(=O)(=O)c3cccc4nonc34)CC2)cc1` the figure was -22% (inactive); with `CC1CCc2noc(NC(=O)c3ccc([N+](=O)[O-])cc3)c2C1` (centres undefined), -19.9% (inactive); with `CC(C)(C)CC(=O)Nc1nnc(SCC(=O)NCc2cccs2)s1`, 3.61% (inactive). `CCOc1ccccc1C1CC(c2ccc(Cl)cc2)Nc2nc(N)nn21` (centres undefined): the activity change, negative = inhibition was 13.6% (inactive). For `CCn1cc(C(=O)NCC2COc3ccccc3O2)c2cc(OC)c(OC)cc2c1=O` (centres undefined), the activity change, negative = inhibition was 13.1% (inactive).

Turning to `COc1ccc(NS(=O)(=O)c2ccc(NC(=S)NC(=O)CC(C)C)cc2)cc1`, the activity change, negative = inhibition was -6.91% (inactive). For the molecule `COc1ccc(C(=O)N2CCC(c3nc4ccccc4o3)CC2)cc1`, the activity change, negative = inhibition was 4.96% (inactive).

With `CCOc1ccc(CNC(=O)C2CCN(c3nnc(-n4cccc4CNc4ccc(C)cc4)s3)CC2)cc1OC`, the activity change, negative = inhibition is 4.12% (inactive). As for `O=C(CCCc1ccccc1)NCc1ccccc1`, the activity change, negative = inhibition is -7.61% (inactive). Turning to `CC(C)c1ccc(NC(=O)NC2CCCCC2)cc1`, the activity change, negative = inhibition was -4.57% (inactive).

For the origin of these results see PubChem BioAssay AID504652 (National Center for Advancing Translational Sciences (NCATS), 2011).
